Assay outcomes: PubChem BioAssay, National Center for Advancing Translational Sciences (NCATS)
An excerpt weighted towards active compounds, which were near 0.93% of everything screened.
Coupling enz: coupling enzyme interference in Giardia aldolase counter-screen | activity change, negative = inhibition, % at 58.2 µM, hits read low | hit rate 0.67% among 290,000 | coupling enzyme system counterscreen, AmpLite Red fluorescence; in the data active means activity change below about -30%
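Final compound at 57.5 uM, incubated 10 min at RT with coupling enzyme reagent (glyceraldehyde-3-phosphate), then 20 min with substrate and AmpLite Red detection. Fluorescence read at 525/598 nm; tests interference with the coupling assay, not aldolase inhibition.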
TRb-SRC2 inh: inhibitors of human thyroid hormone receptor beta-SRC2 interaction | P10828 | TRbeta-SRC2 peptide binding, fluorescence polarization; receptor liganded with 1 µM T3 | Potency, µM (series often up to 106 µM), hits mostly inhibitors | hit rate 0.065% among 280,000 | AID 1469; active means well fitted inhibition curve with a large enough effect; inconclusive means small, poorly fitted or top-dose-only effect, or effect the other way; further: nearly all actives have a fitted effect of over 50% in size
Target sequence (P10828 whole entry, looked up): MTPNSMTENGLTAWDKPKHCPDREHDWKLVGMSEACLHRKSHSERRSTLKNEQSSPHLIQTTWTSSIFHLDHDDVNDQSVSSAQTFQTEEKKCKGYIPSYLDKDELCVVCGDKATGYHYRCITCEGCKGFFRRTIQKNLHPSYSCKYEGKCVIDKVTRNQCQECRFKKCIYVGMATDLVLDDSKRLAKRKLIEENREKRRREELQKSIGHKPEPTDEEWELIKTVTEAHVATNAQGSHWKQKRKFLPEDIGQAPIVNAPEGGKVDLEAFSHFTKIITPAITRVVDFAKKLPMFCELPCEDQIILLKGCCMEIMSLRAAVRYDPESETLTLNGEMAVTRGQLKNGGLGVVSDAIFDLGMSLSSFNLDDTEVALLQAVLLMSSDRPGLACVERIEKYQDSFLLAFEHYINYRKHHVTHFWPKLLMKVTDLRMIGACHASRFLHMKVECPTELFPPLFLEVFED
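TRb LBD 0.6 uM + Texas Red SRC2 peptide 20 nM, 1 uM T3, Tris buffer w/ 5% DMSO; compound pinned, 5 h RT; FP read ex 555/em 632; normalized to unbound and bound controls.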
RGS12 GoLoco inh: RGS12 GoLoco-Gai1 interaction inhibition. P63096. Gai1:RGS12 GoLoco peptide FP, rhodamine, 10 min. Potency, µM (highest dose often 61.6 µM), actives largely listed as inhibitors. hit rate 0.44% among 230,000. AID 880; active means well fitted inhibition curve with a large enough effect, not every such curve was filed as active; inactive means no such curve, though single readings can be large or run the other way; further: nearly all actives have a fitted effect of over 30% in size
TR SRC2 fluor cs: alters Texas Red total fluorescence, flagging assay interference | TRb/SRC2 Texas Red total fluorescence interference | Potency, µM (highest dose often 106 µM) | hit rate 0.29% among 280,000 | AID 1479; active means well fitted curve in either direction with a large enough effect; inconclusive means small, poorly fitted or top-dose-only effect
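Human TRβ ligand-binding domain (0.6 uM) and Texas Red SRC2 peptide (20 nM) in Tris buffer with 1 uM T3 and 5% DMSO were incubated with pinned compound for 5 hr at ambient temperature. Total fluorescence was computed as S + 2P (555/632 nm).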
A number is an active result; ! = repeats disagree; [ ] = remark or other dose.

`Cc1ccc2oc3c(c(=O)c2c1)C(c1ccc(OCC(N)=O)cc1)N(Cc1ccc2c(c1)OCO2)C3=O` (configuration not stated) gave TRb-SRC2 inh inactive and TR SRC2 fluor cs inactive.
`Cc1cc(C2(c3cc(C)c(O)cc3C)OS(=O)(=O)c3ccccc32)c(C)cc1O` gave TRb-SRC2 inh inactive, RGS12 GoLoco inh inactive and TR SRC2 fluor cs inactive.
For CCC(/C=C1\Sc2ccc(OC)cc2N1CC)=C\c1sc2ccc(OC)cc2[n+]1CCCS(=O)(=O)[O-] the results were Coupling enz inactive, TRb-SRC2 inh inconclusive, RGS12 GoLoco inh inactive and TR SRC2 fluor cs 40µM[fluorescent].
Screening COC(=O)CCC(=O)OC1(C)C(=O)C2=CN(C3CCCC3)C(c3ccc(OC)cc3)=CC2=C(Br)C1=O (configuration not stated) returned Coupling enz -41, TRb-SRC2 inh inactive[11.2 µM], RGS12 GoLoco inh inactive[14.2 µM] and TR SRC2 fluor cs inactive[11.2 µM].
`COc1cccc(CNCCSc2nnnn2C)c1OCc1ccccc1F` gave TRb-SRC2 inh inactive and TR SRC2 fluor cs inactive.
`COCCN1C=C2C(=O)C(C)(OC(=O)CCC(=O)OC)C(=O)C(Br)=C2C=C1c1ccc(OC)cc1` (configuration not stated) gave Coupling enz -30, TRb-SRC2 inh inactive[11.2 µM], RGS12 GoLoco inh inactive[14.2 µM] and TR SRC2 fluor cs inactive[11.2 µM].
`COc1ccc(OC)c(CNC(=O)C2CCN(c3ncnc4c3nc3n4CCCCC3)CC2)c1` gave TRb-SRC2 inh inactive and TR SRC2 fluor cs inactive.
For COc1ccc(OC)c(C(=O)CSc2nc3cccnc3n2C)c1 the results were Coupling enz -40, TRb-SRC2 inh inactive, RGS12 GoLoco inh inactive and TR SRC2 fluor cs inactive.
S=C(Nc1cccc(Cl)c1)Nc1cccc2cnccc12 was read as Coupling enz inactive, TRb-SRC2 inh inactive, RGS12 GoLoco inh inactive and TR SRC2 fluor cs inactive.
`COC(=O)c1cc2oc3ccccc3c2n1CC(=O)Nc1ccc(C)cc1C` gave TRb-SRC2 inh inactive and TR SRC2 fluor cs inconclusive.
O=C(COc1ccc(S(=O)(=O)NC2CCCCC2)cc1)Nc1ccc(C(F)(F)F)cc1 was read as TRb-SRC2 inh inactive and TR SRC2 fluor cs inactive.
Screening O=C(c1cccs1)N1CCCc2cc(NS(=O)(=O)c3ccc(Br)cc3)ccc21 returned TRb-SRC2 inh inactive and TR SRC2 fluor cs inactive.
Screening CCOC(=O)c1noc2ncnc(Nc3cc(Cl)c(OC)cc3OC)c12 returned TRb-SRC2 inh inactive and TR SRC2 fluor cs inactive.
For CC1CCN(C(=O)CSc2nc3ccccc3nc2Cc2ccccc2)CC1 the results were TRb-SRC2 inh inactive and TR SRC2 fluor cs inactive.
O=C(NCc1ccc(F)cc1)C1CCCN(c2ncnc3onc(-c4ccc(F)cc4)c23)C1 (configuration not stated) was read as TRb-SRC2 inh inactive and TR SRC2 fluor cs 15.8µM[quencher].
Cc1oc2c(c1C(=O)c1ccc(Cl)cc1)C(=O)C(=O)c1ccccc1-2 was read as Coupling enz -79, TRb-SRC2 inh inconclusive, RGS12 GoLoco inh inactive and TR SRC2 fluor cs inactive.
Screening CCN(CC)c1cc2c(cc1F)c(=O)c(S(=O)(=O)c1ccc(OC)cc1)cn2Cc1ccccc1 returned TRb-SRC2 inh inactive and TR SRC2 fluor cs 112µM[quencher].
For CC(C)N1C(=O)CC2(CC[N+](C)(CCOC(=O)C(c3ccccc3)c3ccccc3)CC2)C1=O (configuration not stated) the results were Coupling enz inactive, TRb-SRC2 inh inactive, RGS12 GoLoco inh 11µM and TR SRC2 fluor cs inactive.
For CCc1ccc(NC(=O)C(=O)NCC(c2cccnc2)N2CCN(C)CC2)cc1 (configuration not stated) the results were TRb-SRC2 inh inactive and TR SRC2 fluor cs inactive.
`COc1ccc2[nH]c(O)c(N=O)c2c1` gave Coupling enz inactive, TRb-SRC2 inh inactive, RGS12 GoLoco inh 16µM and TR SRC2 fluor cs inactive.
Screening CCOCCCn1c(SCC(=O)Nc2ccccc2CC)nc2ccccc2c1=O returned TRb-SRC2 inh inactive and TR SRC2 fluor cs inactive.
`O=C(CSc1nc2c([nH]c3ccccc32)c(=O)n1-c1ccc(Cl)cc1)NC1CCCCC1` gave TRb-SRC2 inh inactive and TR SRC2 fluor cs inactive.
Screening N#Cc1cccc(NC(=O)N2CC[C@@]3(CCCN(S(=O)(=O)c4ccccc4)C3)C2)c1 returned Coupling enz inactive and RGS12 GoLoco inh inactive.
CCN1C(=O)c2ccccc2Sc2ccc(NC(=O)Nc3ccccc3OC)cc21 was read as TRb-SRC2 inh inactive and TR SRC2 fluor cs inactive.
`CCOC(=O)c1c(NC(=O)/C=C/c2ccc(OCC)cc2)sc(C(C)=O)c1C` gave TRb-SRC2 inh inactive and TR SRC2 fluor cs inactive.
Nc1ccc(O)cc1C(=O)OCC(=O)C12CC3CC(CC(C3)C1)C2 was read as Coupling enz -46.8, TRb-SRC2 inh inconclusive, RGS12 GoLoco inh inactive and TR SRC2 fluor cs inactive.
For CCCc1[nH]nc2c1C(c1ccc(OC)c(CSC3=NCCS3)c1)C(C#N)=C(N)O2 (configuration not stated) the results were Coupling enz -41, TRb-SRC2 inh inactive, RGS12 GoLoco inh inactive and TR SRC2 fluor cs inactive.
For O=C(c1nc2ccc([N+](=O)[O-])cc2[nH]c1=O)[C@@H](O)c1ccc2c(c1)OCO2 the results were RGS12 GoLoco inh inactive[14.2 µM].
`O=S(=O)(Nc1cc2nc3ccccc3nc2n1Cc1ccccc1)c1ccc(Cl)cc1` gave Coupling enz -55, TRb-SRC2 inh inactive, RGS12 GoLoco inh inactive and TR SRC2 fluor cs inactive.
`Cc1ccc(-n2c(=O)c3c(c4cc(C)ccc4n3C)n(CC(=O)Nc3c(C)cccc3C)c2=O)cc1` gave TRb-SRC2 inh inactive and TR SRC2 fluor cs inactive.
For COc1ccc(C(=O)Nc2cc(OC)c(NC(=O)c3ccco3)cc2OC)cc1 the results were Coupling enz -35, TRb-SRC2 inh inactive, RGS12 GoLoco inh inactive and TR SRC2 fluor cs inactive.
Screening COc1cccc(NC(=O)C(=O)NCC(c2cccnc2)N2CCN(c3ccccc3)CC2)c1 (configuration not stated) returned TRb-SRC2 inh inactive and TR SRC2 fluor cs 100µM[quencher].
N#C/C(=N\Nc1cc(Cl)cc(Cl)c1)c1nnc2n1CCCCC2 was read as Coupling enz inactive, TRb-SRC2 inh inactive, RGS12 GoLoco inh inactive and TR SRC2 fluor cs inactive.
`CCn1c(CSc2nccn2C)nc2cc(C(=O)O)ccc21` gave Coupling enz -36.4, TRb-SRC2 inh inconclusive, RGS12 GoLoco inh 15.8µM and TR SRC2 fluor cs 12.6µM[fluorescent].
For CN1N=C(C(C)(C)C)CC1=O the results were Coupling enz -32, TRb-SRC2 inh inconclusive, RGS12 GoLoco inh inactive and TR SRC2 fluor cs inactive.
COc1ccc(NC(=O)C2=NN(C3CCS(=O)(=O)C3)C(=O)CC2)cn1 (configuration not stated) was read as Coupling enz -42, TRb-SRC2 inh inactive, RGS12 GoLoco inh inactive and TR SRC2 fluor cs inactive.
